The text below walks through data of PubChem BioAssay (EPA / NIEHS).

The target of test [1] is Nuclear respiratory factor 1 (Homo sapiens) (UniProt Q16656). The experiment in a line: ATG_NRF1_CIS: Attagene CIS-FACTORIAL HepG2 Assay for human Nuclear Respiratory Factor 1 (NRF1) Orphan Gene (AID 2282987). The conditions noted are these: HepG2 NRF1 cis-element reporter, Attagene multiplex; actives raise or lower the signal. In a few lines: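 HepG2 cells transiently transfected with multiple cis-regulated reporter units, exposed 24 h. Reporter mRNAs measured by RT-PCR, fluorescent labelling, HpaI digestion and capillary electrophoresis; bidirectional fitting against DMSO.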

Test [2] can be described thus: ATG_NFI_CIS: Attagene CIS-FACTORIAL HepG2 Assay for human Nuclear Factor I (NFI) (AID 2282989). The conditions noted are these: HepG2 cis-regulatory reporter, NFI response element transcription; actives raise or lower the signal. In a few lines:
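Reporter transcripts were measured by RT-PCR with fluorescent primer extension and capillary electrophoresis 24 h post-treatment. HepG2 cells carried transiently transfected cis-regulated reporter constructs reporting endogenous factor activity; gain or loss fitted against DMSO baseline.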

The target of test [3] is Myc proto-oncogene protein (Homo sapiens) (UniProt P01106). The experiment in a line: ATG_Myc_CIS: Attagene CIS-FACTORIAL HepG2 Assay for human Myelocytomatosis (Myc) Proto-Oncogene Transcription Factor (AID 2282990). The conditions noted are these: HepG2, Attagene cis-reporter transcription factor activity; actives raise or lower the signal. In a few lines: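 Transiently transfected HepG2 cells bearing cis-promoter reporter units for endogenous transcription factors; 24 h exposure. Reporter mRNA measured by RT-PCR, 6-FAM primer extension, HpaI cut and capillary electrophoresis; bidirectional fit relative to DMSO.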

A short description of test [4]: ATG_NF_kB_CIS: Attagene CIS-FACTORIAL HepG2 Assay for human Nuclear Factor Kappa B (NF-kB) (AID 2282991). The conditions noted are these: HepG2 Attagene cis-factorial NF-kB reporter mRNA; actives raise or lower the signal. The method in brief:
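HepG2 cells transfected with cis-promoter-driven reporter units, so endogenous transcription factor activity is measured. Reporter mRNA quantified 24 h after dosing by RT-PCR and capillary electrophoresis, with bidirectional fitting against DMSO.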

Test [5] can be described thus: ATG_NRF2_ARE_CIS: Attagene CIS-FACTORIAL HepG2 Assay for human Nuclear Factor Erythroid 2 Related Factor 2 (NFR2) response to Antioxidant Response Elements (ARE) (AID 2282992). The conditions noted are these: HepG2 Attagene ARE/NRF2 reporter, transcription factor activity; actives raise or lower the signal. The method in brief:
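Multiplexed reporter mRNA profiling in HepG2 after a 24 h chemical exposure. Curves fitted in both directions relative to DMSO negative control.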

In test [6] the target is Cellular tumor antigen p53 (Homo sapiens) (UniProt P04637). The experiment in a line: ATG_p53_CIS: Attagene CIS-FACTORIAL HepG2 Assay for human p53 Transcription Factor (AID 2282994). The conditions noted are these: HepG2 p53 cis-element reporter, Attagene mRNA; actives raise or lower the signal. In a few lines:
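Multiplexed reporter mRNA assay in human HepG2 liver cells; cis-regulated units report endogenous factor activity. Values come from bidirectional curve fitting against DMSO negative control after 24 h treatment.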

Test [7] in a line: BSK_3C_uPAR: BioMAP Diversity Plus: 3C Assay for Urokinase-type plasminogen activator receptor (uPAR) Biomarker Activity (AID 2282998). The conditions noted are these: BioMAP 3C HUVEC, uPAR biomarker ELISA; actives raise or lower the signal. The method in brief: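 Cell-surface uPAR on HUVEC (3C system) read by ELISA at 24 h post-treatment, with DMSO as baseline and fitting in both directions. Parallel cultures stained with SRB to flag overt cytotoxicity.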

The nature of test [8]: BSK_3C_VCAM1: BioMAP Diversity Plus: 3C Assay for Vascular cell adhesion molecule 1 (VCAM1) Biomarker Activity (AID 2282999). The conditions noted are these: BioMAP 3C HUVEC, VCAM1 ELISA, cytokine-stimulated; actives raise or lower the signal. In a few lines: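 Human umbilical vein endothelial cells (3C system), biomarker read by ELISA 24 h after dosing; bidirectional fit against DMSO baseline. Cytotoxicity tracked by SRB total-protein staining in parallel cultures at biomarker time.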
(An ELISA detects its analyte on a solid surface through an enzyme-linked reagent.)

The nature of test [9]: BSK_4H_Eotaxin3: BioMAP Diversity Plus: 4H Assay for Eotaxin 3 Biomarker Activity (AID 2283000).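 For outcome: CCL26 protein level quantified by ELISA in parallel with SRB cytotoxicity check.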 The conditions noted are these: primary human endothelial cells (HUVEC); actives raise or lower the signal. In a few lines: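 ELISA quantitation of CCL26 (Eotaxin-3) protein from chemically dosed human vascular endothelial cells at 24 h; increases and decreases both scored relative to DMSO-treated baseline.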

Test [10] is described as follows: BSK_3C_Proliferation: Cell Proliferation Assessment in the BioMAP Diversity Plus: 3C Assay (AID 2283006).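 For AC50: potency may reflect either rise or fall in cell number versus DMSO.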 The conditions noted are these: primary human endothelial cells (HUVEC). The method in brief: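 Human umbilical vein endothelial cells were grown sub-confluent and exposed to chemical for 48 h, then fixed with 10% TCA and stained with 0.1% sulforhodamine B; absorbance at 560 nm gave relative cell number, fitted bidirectionally against DMSO baseline.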

The target in test [11] is Peroxisome proliferator-activated receptor gamma (Homo sapiens) (UniProt P37231). The experiment in a line: ATG_PPARg_TRANS: Attagene TRANS-FACTORIAL HepG2 Assay for human Peroxisome Proliferator-activated Receptor-gamma (PPARg) (AID 2283007; active = hit-call score of the fitted dose curve at least 0.9, where 1 is the maximum). The method in brief:
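HepG2 cells are transiently transfected with GAL4-UAS reporter units driven by chimeric NR-Gal4 fusions and dosed for 24 h. Reporter mRNA is quantified by RT-PCR, 6-FAM labelling, HpaI digestion and capillary electrophoresis. Induction is scored against DMSO.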

Test [12] concerns the target Nuclear receptor subfamily 1 group I member 2 (Homo sapiens) (UniProt O75469). The test can be described thus: ATG_PXR_TRANS: Attagene TRANS-FACTORIAL HepG2 Assay for human Pregnane X Receptor (PXR) (AID 2283008; active = hit-call score of the fitted dose curve at least 0.9, where 1 is the maximum). In a few lines:
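Measures mRNA induction of a GAL4-UAS-driven reporter in human HepG2 cells transiently expressing PXR fused to Gal4, following 24 h treatment. DMSO served as negative control and baseline.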

For test [13], the target named is human Retinoic Acid Receptor gamma (RARg), RARG (gene 5916) (UniProt P13631). The experiment in a line: ATG_RARg_TRANS: Attagene TRANS-FACTORIAL HepG2 Assay for human Retinoic Acid Receptor gamma (RARg) (AID 2283009; active = hit-call score of the fitted dose curve at least 0.9, where 1 is the maximum). The method in brief: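 HepG2 cells transiently transfected with multiplexed reporter units expressing chimeric RARg-GAL4 and GAL4-UAS-driven reporters; 24 h compound exposure. Reporter mRNA quantified by RT-PCR with fluorescent labelling and capillary electrophoresis; gain-of-signal fitted relative to DMSO baseline.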

The nature of test [14]: ATG_Oct_MLP_CIS: Attagene CIS-FACTORIAL HepG2 Assay for human Octamer-Binding Transcription Factor (Oct) (AID 2282993). The conditions noted are these: HepG2 Attagene cis-factorial Oct reporter, mRNA; actives raise or lower the signal. In a few lines: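 Readout is reporter transcript level from RT-PCR with fluorescent primer extension and capillary electrophoresis, fitted in both directions against DMSO. Transfected HepG2 reporter units report endogenous factor activity after 24 h dosing.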

Test [15] has as its target human Peroxisome Proliferator-activated Receptor alpha (PPARa), PPARA (gene 5465) (UniProt Q07869). The experiment in a line: ATG_PPARa_TRANS: Attagene TRANS-FACTORIAL HepG2 Assay for human Peroxisome Proliferator-activated Receptor alpha (PPARa) (AID 2283001; active = hit-call score of the fitted dose curve at least 0.9, where 1 is the maximum). The method in brief: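 Measures transcriptional activity of an exogenous chimeric PPARa-Gal4 protein in transiently transfected HepG2 cells after 24 h dosing. Reporter mRNA quantified via RT-PCR and capillary electrophoresis; DMSO served as negative control.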

Test [16] has as its target human Peroxisome Proliferator-activated Receptor delta (PPARd), PPARD (gene 5467) (UniProt Q03181). The test can be described thus: ATG_PPARd_TRANS: Attagene TRANS-FACTORIAL HepG2 Assay for human Peroxisome Proliferator-activated Receptor delta (PPARd) (AID 2283002; active = hit-call score of the fitted dose curve at least 0.9, where 1 is the maximum). In a few lines:
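HepG2 cells transiently transfected with GAL4-UAS multiplexed reporter units driven by exogenous chimeric NR-GAL4 proteins; 24 h compound exposure. Reporter mRNA measured by RT-PCR, 6-FAM primer extension, HpaI digestion and capillary electrophoresis; gain of signal fitted relative to DMSO.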

Test [17] has as its target Retinoic acid receptor alpha (Homo sapiens) (UniProt P10276). The experiment in a line: ATG_RARa_TRANS: Attagene TRANS-FACTORIAL HepG2 Assay for human Retinoic Acid Receptor alpha (RARa) (AID 2283005; active = hit-call score of the fitted dose curve at least 0.9, where 1 is the maximum). In a few lines: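 HepG2 transiently transfected with multiplex GAL4-UAS reporter units including a human RARa–GAL4 chimera; 24 h compound exposure. Reporter mRNA quantified by RT-PCR, 6-FAM labeling and capillary electrophoresis; gain of signal versus DMSO.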

Test [18] addresses human Retinoic Acid Receptor beta (RARb), RARB (gene 5915) (UniProt P10826). The test can be described thus: ATG_RARb_TRANS: Attagene TRANS-FACTORIAL HepG2 Assay for human Retinoic Acid Receptor beta (AID 2283004; active = hit-call score of the fitted dose curve at least 0.9, where 1 is the maximum). The method in brief: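 Fluorescent capillary-electrophoresis detection of GAL4-UAS reporter mRNA defines the endpoint, with induction over DMSO-treated wells scored as activity. Transiently transfected human hepatoma HepG2 cells expressing exogenous NR–Gal4 proteins are exposed to test chemicals for 24 h.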

Test [19] in a line: BSK_3C_TissueFactor: BioMAP Diversity Plus: 3C Assay for Tissue Factor Biomarker Activity (AID 2282997). The conditions noted are these: BioMAP 3C HUVEC, tissue factor biomarker readout; actives raise or lower the signal. In a few lines:
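Endothelial monolayers (human umbilical vein, primary) are dosed, incubated 24 h, and assayed for Tissue Factor by ELISA; DMSO serves as negative control for bidirectional fitting.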

Read-out in test [20]: Intercellular Adhesion Molecule 1 (ICAM1), ICAM1 (gene 3383)
The experiment in a line: BSK_3C_ICAM1: BioMAP Diversity Plus: 3C Assay for Intercellular Adhesion Molecule 1 (ICAM1) Biomarker Activity (AID 2283003). The conditions noted are these: primary human endothelial cells (HUVEC); actives raise or lower the signal. In a few lines: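 Primary human umbilical vein endothelial cells in the BioMAP 3C system were exposed to chemicals for 24 h, then ICAM-1 was quantified by ELISA. Activity was fitted bidirectionally against the DMSO negative control baseline.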

“And” between values parts separate entries of the source, which are not always exact repeats. Equal entries are not always repeated. Inconclusive results are not listed. The source made the active and inactive calls. Rule for the calls, unless noted: active = hit-call score of the fitted dose curve at least 0.9, where 1 is the maximum; inactive = score below 0.9.

human Peroxisome Proliferator-activated Receptor delta (PPARd), PPARD (gene 5467), sequence (Q03181 whole entry, looked up, the tested form may be a part): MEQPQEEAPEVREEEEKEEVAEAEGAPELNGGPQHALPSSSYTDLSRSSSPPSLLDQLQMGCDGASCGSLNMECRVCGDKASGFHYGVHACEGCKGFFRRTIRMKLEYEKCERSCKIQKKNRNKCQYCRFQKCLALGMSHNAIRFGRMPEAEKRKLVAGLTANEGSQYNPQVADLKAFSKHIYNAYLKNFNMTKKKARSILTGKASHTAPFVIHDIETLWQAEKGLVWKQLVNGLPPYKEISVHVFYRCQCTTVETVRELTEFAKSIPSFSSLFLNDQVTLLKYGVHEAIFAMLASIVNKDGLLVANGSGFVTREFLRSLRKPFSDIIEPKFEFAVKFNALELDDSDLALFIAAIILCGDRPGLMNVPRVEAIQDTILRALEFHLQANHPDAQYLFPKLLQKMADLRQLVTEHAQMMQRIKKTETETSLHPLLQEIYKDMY
human Peroxisome Proliferator-activated Receptor alpha (PPARa), PPARA (gene 5465), sequence (Q07869 whole entry, looked up, the tested form may be a part): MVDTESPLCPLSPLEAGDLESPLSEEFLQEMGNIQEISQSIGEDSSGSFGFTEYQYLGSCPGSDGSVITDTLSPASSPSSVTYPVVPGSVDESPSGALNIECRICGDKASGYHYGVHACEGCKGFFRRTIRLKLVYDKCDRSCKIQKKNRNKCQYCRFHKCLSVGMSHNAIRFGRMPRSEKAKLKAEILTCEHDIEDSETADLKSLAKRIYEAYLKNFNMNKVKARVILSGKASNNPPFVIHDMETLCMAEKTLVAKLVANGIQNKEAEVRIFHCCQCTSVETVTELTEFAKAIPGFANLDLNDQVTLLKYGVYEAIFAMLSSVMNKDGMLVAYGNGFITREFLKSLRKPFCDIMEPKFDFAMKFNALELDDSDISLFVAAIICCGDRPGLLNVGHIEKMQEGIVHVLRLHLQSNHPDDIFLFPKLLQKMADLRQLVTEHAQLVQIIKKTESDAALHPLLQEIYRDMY
human Retinoic Acid Receptor gamma (RARg), RARG (gene 5916), sequence (P13631 whole entry, looked up, the tested form may be a part): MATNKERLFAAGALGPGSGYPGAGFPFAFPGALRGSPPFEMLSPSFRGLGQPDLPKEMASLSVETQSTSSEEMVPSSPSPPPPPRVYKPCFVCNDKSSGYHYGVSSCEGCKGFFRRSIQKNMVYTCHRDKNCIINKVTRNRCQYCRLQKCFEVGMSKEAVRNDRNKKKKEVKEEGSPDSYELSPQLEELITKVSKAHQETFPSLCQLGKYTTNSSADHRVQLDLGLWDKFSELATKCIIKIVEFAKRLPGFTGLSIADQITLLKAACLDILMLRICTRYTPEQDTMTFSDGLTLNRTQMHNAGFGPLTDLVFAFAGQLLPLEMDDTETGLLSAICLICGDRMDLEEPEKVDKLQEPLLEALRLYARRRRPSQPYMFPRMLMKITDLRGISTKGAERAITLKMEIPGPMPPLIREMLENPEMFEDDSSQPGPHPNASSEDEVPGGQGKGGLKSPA
Nuclear respiratory factor 1 (Homo sapiens), sequence (Q16656 whole entry, looked up): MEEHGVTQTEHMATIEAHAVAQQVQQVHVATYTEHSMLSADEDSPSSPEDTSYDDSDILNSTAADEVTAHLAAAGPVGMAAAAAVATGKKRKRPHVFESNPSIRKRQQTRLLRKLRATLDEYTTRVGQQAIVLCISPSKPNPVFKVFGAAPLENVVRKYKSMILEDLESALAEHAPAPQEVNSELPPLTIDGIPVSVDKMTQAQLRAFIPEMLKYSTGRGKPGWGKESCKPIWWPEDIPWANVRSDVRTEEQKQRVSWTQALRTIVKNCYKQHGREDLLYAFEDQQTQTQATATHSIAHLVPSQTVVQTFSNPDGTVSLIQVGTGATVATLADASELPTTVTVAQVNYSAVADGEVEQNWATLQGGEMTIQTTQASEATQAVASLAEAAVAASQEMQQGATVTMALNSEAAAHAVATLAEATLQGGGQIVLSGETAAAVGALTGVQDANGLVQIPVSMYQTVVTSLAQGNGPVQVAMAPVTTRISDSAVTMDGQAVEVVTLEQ
Myc proto-oncogene protein (Homo sapiens), sequence (P01106 whole entry, looked up): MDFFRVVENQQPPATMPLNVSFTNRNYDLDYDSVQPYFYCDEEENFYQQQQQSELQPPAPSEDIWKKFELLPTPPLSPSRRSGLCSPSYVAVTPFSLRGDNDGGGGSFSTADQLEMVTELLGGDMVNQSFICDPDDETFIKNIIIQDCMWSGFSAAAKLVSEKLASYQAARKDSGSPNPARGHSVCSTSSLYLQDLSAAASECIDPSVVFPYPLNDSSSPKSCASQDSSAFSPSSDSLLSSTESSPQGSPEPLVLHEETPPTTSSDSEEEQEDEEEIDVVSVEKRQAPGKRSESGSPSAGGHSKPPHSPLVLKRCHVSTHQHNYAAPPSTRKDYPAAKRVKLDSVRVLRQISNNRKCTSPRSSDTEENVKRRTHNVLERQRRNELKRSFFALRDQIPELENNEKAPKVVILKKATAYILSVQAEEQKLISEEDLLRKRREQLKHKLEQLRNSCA
Nuclear receptor subfamily 1 group I member 2 (Homo sapiens), sequence (O75469 whole entry, looked up, the tested form may be a part): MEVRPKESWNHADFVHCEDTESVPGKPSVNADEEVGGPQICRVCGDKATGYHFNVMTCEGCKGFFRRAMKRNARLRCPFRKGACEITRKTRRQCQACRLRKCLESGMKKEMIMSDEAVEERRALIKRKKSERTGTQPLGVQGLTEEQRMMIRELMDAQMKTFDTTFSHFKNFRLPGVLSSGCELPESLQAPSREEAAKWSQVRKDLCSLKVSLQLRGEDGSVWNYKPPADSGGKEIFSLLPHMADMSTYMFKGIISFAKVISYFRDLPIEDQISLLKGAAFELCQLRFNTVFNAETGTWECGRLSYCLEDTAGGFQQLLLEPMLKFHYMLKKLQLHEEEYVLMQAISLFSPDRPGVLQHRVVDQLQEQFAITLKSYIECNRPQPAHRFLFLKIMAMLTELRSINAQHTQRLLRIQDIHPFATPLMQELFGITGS
Peroxisome proliferator-activated receptor gamma (Homo sapiens), sequence (P37231 whole entry, looked up, the tested form may be a part): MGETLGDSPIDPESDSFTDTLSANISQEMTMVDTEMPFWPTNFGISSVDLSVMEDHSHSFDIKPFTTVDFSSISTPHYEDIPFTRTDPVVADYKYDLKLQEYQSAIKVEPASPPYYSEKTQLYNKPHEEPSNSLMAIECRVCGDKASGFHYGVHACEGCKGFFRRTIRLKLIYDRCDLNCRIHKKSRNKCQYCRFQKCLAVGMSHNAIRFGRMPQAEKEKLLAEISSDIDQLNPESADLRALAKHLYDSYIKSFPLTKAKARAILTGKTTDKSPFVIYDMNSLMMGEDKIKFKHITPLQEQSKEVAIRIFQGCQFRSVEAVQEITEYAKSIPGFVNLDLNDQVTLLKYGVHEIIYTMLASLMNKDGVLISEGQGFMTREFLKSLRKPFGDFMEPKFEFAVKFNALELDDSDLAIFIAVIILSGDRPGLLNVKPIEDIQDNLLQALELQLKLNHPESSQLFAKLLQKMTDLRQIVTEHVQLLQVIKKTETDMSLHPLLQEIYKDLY
Cellular tumor antigen p53 (Homo sapiens), sequence (P04637 whole entry, looked up): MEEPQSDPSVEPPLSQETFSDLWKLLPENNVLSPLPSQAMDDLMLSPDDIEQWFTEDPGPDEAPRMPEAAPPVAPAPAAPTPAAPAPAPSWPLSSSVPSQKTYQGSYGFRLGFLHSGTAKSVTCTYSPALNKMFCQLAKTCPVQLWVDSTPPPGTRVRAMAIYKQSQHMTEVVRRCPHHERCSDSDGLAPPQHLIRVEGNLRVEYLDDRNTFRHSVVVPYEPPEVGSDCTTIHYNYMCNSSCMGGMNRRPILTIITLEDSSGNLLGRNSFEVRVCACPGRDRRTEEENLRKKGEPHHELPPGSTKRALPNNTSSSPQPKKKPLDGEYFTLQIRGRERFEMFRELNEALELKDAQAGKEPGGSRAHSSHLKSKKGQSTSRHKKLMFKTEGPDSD
human Retinoic Acid Receptor beta (RARb), RARB (gene 5915), sequence (P10826 whole entry, looked up, the tested form may be a part): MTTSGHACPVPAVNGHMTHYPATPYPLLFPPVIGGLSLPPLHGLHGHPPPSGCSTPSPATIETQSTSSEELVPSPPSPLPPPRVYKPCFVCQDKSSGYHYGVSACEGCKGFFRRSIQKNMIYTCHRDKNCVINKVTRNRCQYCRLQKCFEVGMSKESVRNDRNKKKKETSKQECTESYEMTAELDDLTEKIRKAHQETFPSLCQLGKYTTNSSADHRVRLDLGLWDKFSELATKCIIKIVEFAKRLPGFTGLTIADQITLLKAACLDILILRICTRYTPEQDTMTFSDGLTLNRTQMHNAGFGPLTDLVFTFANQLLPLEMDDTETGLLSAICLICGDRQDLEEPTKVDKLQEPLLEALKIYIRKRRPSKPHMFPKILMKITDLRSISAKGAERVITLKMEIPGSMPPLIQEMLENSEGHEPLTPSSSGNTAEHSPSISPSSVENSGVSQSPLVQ
Retinoic acid receptor alpha (Homo sapiens), sequence (P10276 whole entry, looked up, the tested form may be a part): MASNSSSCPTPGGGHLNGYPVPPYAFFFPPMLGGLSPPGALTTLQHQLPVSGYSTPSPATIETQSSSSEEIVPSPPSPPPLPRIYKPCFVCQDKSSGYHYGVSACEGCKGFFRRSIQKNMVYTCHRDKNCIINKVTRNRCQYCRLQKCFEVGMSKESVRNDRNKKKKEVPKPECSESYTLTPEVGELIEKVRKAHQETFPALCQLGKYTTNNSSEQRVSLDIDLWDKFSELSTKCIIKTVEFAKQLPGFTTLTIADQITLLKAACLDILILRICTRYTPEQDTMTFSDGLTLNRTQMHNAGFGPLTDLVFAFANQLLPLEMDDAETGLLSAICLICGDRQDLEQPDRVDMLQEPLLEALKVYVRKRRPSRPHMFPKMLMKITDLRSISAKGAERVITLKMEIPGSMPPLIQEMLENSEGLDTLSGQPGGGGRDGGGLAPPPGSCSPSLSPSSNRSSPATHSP

`CC(CCl)OP(=O)(OC(C)CCl)OC(C)CCl` (configuration not stated): the outcome in [1], in test [2], in test [3], in [4], in test [5] and in test [6] was inactive. In addition, the outcome in test [7], in test [8], in test [9], in test [10], in test [11] and in test [13] was inactive. The AC50 in [12] is 801 nM (active).

Turning to `CCCCCCS`, the result in test [1], in test [2], in [3], in [4], in [5] and in [14] was inactive. For the same compound, the outcome in test [15], in test [16], in [17], in test [11], in test [12] and in test [13] was inactive.

In the case of `C=CC(F)(F)C(F)(F)C(F)(F)C(F)(F)C(F)(F)C(F)(F)C(F)(F)C(F)(F)C=C`, the call in test [1], in test [2], in test [3], in test [4], in [5] and in [14] was inactive. The compound was classed as inactive in test [6], in test [7], in [8], in test [9], in test [16] and in test [18]. Moreover, the result in [10], in [11] and in [13] was inactive.

Take `CCCCCCOC(=O)c1ccccc1O`: the call in test [1], in [2], in [3], in test [4], in [5] and in test [6] was inactive. Further, the compound was classed as inactive in test [15], in test [16], in test [11] and in test [12]. Further, the AC50 in test [19] was 48 µM (active) and 38.5 µM (active); in test [7] it was 24.5 µM (active) and 41.1 µM (active); in test [8], 38.1 µM (active) and 37.2 µM (active); in [9], 37.6 µM (active) and 43.5 µM (active); in [10] it was 35.3 µM (active) and 40.9 µM (active).

As to `O=C(OCCOCCOCCOC(=O)c1ccccc1)c1ccccc1`, the result in [1], in test [2], in [3], in test [4], in [5] and in test [14] was inactive. The result in test [18] and in [11] was inactive.

As for `O=C(O)C(F)(F)C(F)(F)C(F)F`, the compound was classed as inactive in test [1], in test [2], in [3], in test [4], in test [5] and in [6]. Further, the result in test [7], in test [8], in [9], in test [15], in test [18] and in test [17] was inactive. Moreover, the compound was called inactive in [11] and in test [12].

With `C=C(C)C(=O)OCC(F)(F)C(F)(F)C(F)(F)F`, the compound was classed as inactive in test [1], in [2], in test [3], in test [4], in test [5] and in test [14]. The compound was classed as inactive in [6], in test [7], in [8], in test [15], in test [16] and in test [20]. Also, the compound was called inactive in [18], in [17], in test [10], in test [11] and in test [12].

In the case of `CCCCOc1ccc(N)cc1`, the compound was called inactive in [1], in test [2], in test [3], in test [4], in [5] and in test [14]. Also, the result in [11] and in test [12] was inactive.

Regarding `OCC(F)(F)C(F)(F)C(F)(F)C(F)(F)C(F)(F)C(F)F`, the call in test [1], in test [2], in test [3], in test [4], in [5] and in test [6] was inactive. The result in test [19], in test [7], in [8], in [9], in test [16] and in [18] was inactive. The call in test [17], in [11] and in test [12] was inactive.

What is called AC50 is the concentration giving half of the maximal activity seen.
